TIM10 inh = growth inhibitors of TIM10 yeast strain | S. cerevisiae TIM10 strain growth, BacTiter-Glo luminescence, 24 h | inhibition, % at 10 µM | hit rate 1.4% among 330,000 | AID 463195;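 active means inhibition of 40% or more at the single tested concentration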;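 further: wild-type TIM10 isogenic control strain grown at permissive 25 °C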
SKKanGAS inh = blocks kanamycin growth of S. pyogenes SKKanGAS strain. hit rate 1.3% among 300,000. inhibition, % at 7.5 µM. BacTiter-Glo, 6 h;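 active means mean replicate score, as percent of positive control median, at least 50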;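 further: strain carries kanamycin resistance gene driven by streptokinase promoter and grows in 40 µg/ml kanamycin; loss of luminescence reflects streptokinase promoter inhibition or plain growth inhibition; 0% = median of DMSO wells and 100% = positive control at its reference dose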
tim10-1 inh = tim10-1 yeast growth inhibition | AID 463190 | inhibition, % at 20 µM | hit rate 2.2% among 330,000 | S. cerevisiae tim10-1 ts strain growth, BacTiter-Glo, 24 h;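 active means inhibition of at least 40%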;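 further: mutant grown at 25 °C; 0% = DMSO wells with yeast and 100% = wells holding no yeast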
tim23-1 inh = growth inhibitors of tim23-1 mutant yeast; hit rate 1.3% among 330,000; S. cerevisiae tim23-1 growth, BacTiter-Glo luminescence, 24 h; AID 463212; inhibition, % at 20 µM;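 active means growth inhibition of the mutant yeast at or above 50%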;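 further: temperature-sensitive mutant grown at 25 °C; plate controls were DMSO-treated mutant yeast for no effect and medium wells lacking yeast for full effect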
NLRP3 yeast inh = blocks the NALP3 inflammasome reconstituted in yeast. inhibition, % at 10 µM. Yeast reconstituted NLRP3/ASC/caspase-1, beta-gal luminescence, 24 h. hit rate 0.39% among 330,000. AID 2825;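 active means inhibition of 50% or more; inactive means inhibition below 50%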;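 further: plate controls were induced DMSO wells for no effect and uninduced yeast grown without galactose for full effect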
PfHsp90 set2 = reduces growth (ATP signal) of yeast expressing P. falciparum Hsp90; S. cerevisiae expressing PfHsp90, BacTiter-Glo ATP, 48 h; yeast lacking PDR1 and PDR3 efflux regulators; inhibition, % at 9.4 µM; hit rate 0.32% among 310,000;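 active means every replicate shows inhibition above about 80%, whatever the replicate mean, limit read from the data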;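 further: 0% = DMSO neutral controls and 100% = 20 µM radicicol positive controls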
* hit, by the source's call; / = not tested or not shown. An excerpt weighted towards active compounds, which were near 4.5% of everything screened.

SMILES	TIM10 inh	SKKanGAS inh	tim10-1 inh	tim23-1 inh	NLRP3 yeast inh	PfHsp90 set2
C[n+]1ccn(CC(=O)c2cc(C(C)(C)C)c(O)c(C(C)(C)C)c2)c1	-6.1	-4.0	-6.4	3.3	16.4	-27.5
CC/C(=C/c1ccccc1)c1cccc2[nH]c3c(OC)cccc3c12	/	99.0*	/	/	/	-0.6
O=[N+]([O-])c1ccc(O)c(Nc2ncnc3ccc(Br)cc23)c1	-12.7	50.6*	-51.2	-21.9	12.8	3.3
COc1ccc(CN(C(=O)c2snc(C(N)=O)c2N)C(C(=O)NC2CCCC2)c2ccco2)cc1 (stereo not given)	14.4	-0.4	18.7	12.3	4.3	9.6
COc1cccc(C2N(Cc3ccccc3)C(=O)C2(F)F)c1OC (stereo not given)	23.1	8.2	-4.2	17.9	17.6	0.6
Cc1cc(Br)cn2cc(C(=O)O)nc12	10.7	-4.6	2.7	-7.3	11.9	3.3
Cc1ccc(NC(=O)c2ccccc2NS(=O)(=O)c2ccc(F)cc2)cc1S(=O)(=O)N1CCCCC1	0.2	60.2*	19.5	21.1	0.9	7.0
Cc1nc(N)sc1-c1csc(Nc2ccccn2)n1	/	10.8	/	/	/	8.1
COc1cccc(-c2cc(C(F)(F)F)nc(N3CCC(C)CC3)n2)c1	-6.6	67.5*	5.3	9.4	6.2	14.0
O=C(N/N=C\c1cc(Br)ccc1O)c1ccc(S(=O)(=O)N2CCCCC2)cc1	25.6	106.0*	17.9	6.1	5.4	-4.1
NS(=O)(=O)c1ccc(N/N=C2/CCCCC2C2CCCCC2)c([N+](=O)[O-])c1 (stereo not given)	25.1	76.9*	19.7	39.2	4.0	-52.5
Nc1cc(S(=O)(=O)C(F)(F)F)ccc1C(=O)O	-19.9	-0.4	-10.7	-1.2	-11.2	-4.7
CCn1c(CNc2ccc(Cl)cc2)nnc1SCc1ccc(Cl)cc1	17.5	-2.6	9.4	44.3	5.5	127.2*
c1ccc(-c2cc(-c3ccncc3)nc3ccc4ccccc4c23)cc1	12.9	100.1*	19.3	23.5	11.5	62.7
CC1CN(S(=O)(=O)c2cccs2)CC(C)O1 (stereo not given)	0.4	/	-8.9	-11.6	-20.9	24.8
COc1cccc(C(=O)O/N=C(\N)c2ccncc2)c1	5.7	/	13.2	19.8	-5.4	-22.6
N/C(=N\OC(=O)c1ccc(Cl)c([N+](=O)[O-])c1)c1ccccn1	-11.7	3.0	28.8	14.5	10.2	2.1
Cc1cccc(-n2c(N)c(-c3nc4ccccc4n3C)c3nc4ccccc4nc32)c1	23.4	77.9*	19.5	38.4	16.4	-27.7
Cc1cc(C)n(-c2nc3sc4c(c3c(=O)[nH]2)CCCC4)n1	/	93.4*	/	/	/	/
O=C(CSc1nccc(=O)[nH]1)NC1CCCC1	10.3	-5.1	-16.5	-3.4	15.6	7.2
O=C1/C(=C\c2cc(Br)cc(Br)c2O)SC(=S)N1Cc1ccccc1	15.4	78.5*	32.0	47.3	-0.1	26.3
Cc1ccc(C2CC(c3cccs3)=NN2C(=O)c2ccc(Br)o2)cc1 (stereo not given)	22.0	88.5*	18.8	34.5	12.5	/
O=c1[nH]c(SCc2ccc(Cl)cc2)nc2ccccc12	16.4	-1.2	18.1	11.1	-4.5	-8.0
CCOC(=O)c1sc2ncnc(NCC(c3cccs3)N(C)C)c2c1C (stereo not given)	7.1	53.4*	33.4	44.0	16.4	1.6
COc1ccc(C(NC(=O)C(C)C)c2ccc3cccnc3c2O)cc1 (stereo not given)	-46.2	54.7*	3.7	38.3	7.8	60.5
SMILES	TIM10 inh	SKKanGAS inh	tim10-1 inh	tim23-1 inh	NLRP3 yeast inh	PfHsp90 set2
Fc1ccc(CN2CCN(c3ncnc4scc(-c5ccccc5)c34)CC2)cc1	25.6	-2.8	36.2	47.2	20.2	-16.8
CCc1nnc(NC(=O)c2ccc(S(=O)(=O)N(C)c3ccccc3)cc2)o1	16.4	52.1*	10.8	6.7	-5.2	8.5
CCCCn1c(N)c(N(C)C(=O)c2cccc(-n3cnnn3)c2)c(=O)[nH]c1=O	5.1	/	7.9	18.7	7.6	11.6
O=S(=O)(N/N=C/c1ccc(Cl)cc1)c1ccc(Cc2ncc(C(F)(F)F)cc2Cl)s1	19.7	49.9*	28.9	13.3	-16.5	23.4
O=C(Nc1nc(-c2ccccn2)cs1)C1COc2ccccc2O1 (stereo not given)	-0.5	/	24.4	43.3	48.3	103.0*
COC(=O)C1N2C(=O)[C@@H](NC(=O)COc3ccccc3)[C@H]2SC1(C)C (stereo not given in full)	-9.5	96.2*	-7.8	-2.9	12.3	/
Cc1ccc(Cl)cc1NC(=O)CNC(=O)N1CC(=O)Nc2ccccc21	-0.8	1.4	-15.8	4.1	4.3	28.6
CC(C)C1Cc2c(sc3[nH]c(=S)n(Cc4ccccc4)c(=O)c23)CO1 (stereo not given)	14.9	81.8*	30.5	-0.4	2.7	-32.3
COc1cc(Br)cc(/C=C/c2ccc3cccc(O)c3n2)c1OC	-3.8	93.0*	26.5	30.8	-10.2	13.7
C=C(C)COc1ccc(-c2nc(N)ncc2Oc2ccc(OC)cc2)c(O)c1	17.5	58.0*	29.3	23.8	11.2	-10.9
O=C(NS(=O)(=O)NC1CCCCC1)C1=C(N2CCCC2)COC1=O	-1.6	/	7.3	16.6	11.2	-17.0
CC(C)OC(=O)c1cccnc1N1CCN(c2cccc(Cl)c2)CC1	-0.1	59.5*	21.8	-6.9	15.6	-4.4
COc1ccc(-c2csc(NC(=O)c3ccccc3NS(=O)(=O)c3ccc(C)cc3)n2)cc1	26.9	53.8*	18.4	26.3	4.8	-10.5
CC(C)N1CCN(c2ccc(OC[C@H]3CO[C@](Cn4cncn4)(c4ccc(Cl)cc4Cl)O3)cc2)CC1	-97.8	/	-52.8	-160.8	21.8	101.1*
COc1ccc2nc(/C=N/NC(=O)CCCCCNC(=O)OC(C)(C)C)ccc2c1	16.7	0.8	13.3	29.5	24.5	-3.5
Cc1cc(C)c2c(C(C)(C)C)nn(-c3ccccc3)c2n1	5.5	60.0*	28.3	27.1	5.7	-5.6
Clc1ccc(-c2nnnn2-c2ccc(Cl)c(Cl)c2)cc1Cl	-1.6	58.4*	7.1	-19.5	-7.0	-62.4
O=c1[nH]c(NCCO)nc2c1C1(CCCCC1)Cc1ccccc1-2	17.6	/	38.6	33.9	23.6	0.9
Cc1nn(CC(=O)N2CCc3ccccc32)c(C)c1S(=O)(=O)NC(C)(C)C	-9.3	/	-10.3	2.9	20.8	-2.0
COc1ccc(-c2cc(C(=O)N3CCN(c4ccccc4O)CC3)c3ccccc3n2)cc1	0.3	/	-9.6	0.4	18.2	-10.0
O=C(COC(=O)c1ccc(S(=O)(=O)N2CCCCCC2)cc1)NCc1ccc(Cl)cc1	3.8	/	7.3	1.8	14.9	7.7
CN(C)C=Nc1ncc2c3ccccc3n(Cc3ccccc3)c2c1C#N	5.5	-10.6	11.5	3.2	10.4	-12.0
O=C(N/N=C/c1cc([N+](=O)[O-])ccc1O)c1ccc2c(c1)OCCO2	1.6	69.8*	8.7	0.1	14.1	0.7
C=C(C)COc1ccc(-c2ncncc2-c2ccc(Br)cc2)c(O)c1	21.4	9.0	9.2	19.7	-6.7	-9.2

Screens as filed in PubChem.
